Compound activity: PubChem, The Scripps Research Institute Molecular Screening Center
HGIII-sPLA2 inh: Inhibits HGIII-sPLA2 liposome hydrolysis, primary screen | QFRET BODIPY PC-A2 liposome hydrolysis, fluorescence | inhibition, % at 12.2 µM | 370,000 tested, 0.56% active;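 active means inhibition above mean plus 3 SD of compounds lying within the high and low control bounds, cut at about 19% in these data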
Target sequence (Q9NZ20 whole entry, looked up): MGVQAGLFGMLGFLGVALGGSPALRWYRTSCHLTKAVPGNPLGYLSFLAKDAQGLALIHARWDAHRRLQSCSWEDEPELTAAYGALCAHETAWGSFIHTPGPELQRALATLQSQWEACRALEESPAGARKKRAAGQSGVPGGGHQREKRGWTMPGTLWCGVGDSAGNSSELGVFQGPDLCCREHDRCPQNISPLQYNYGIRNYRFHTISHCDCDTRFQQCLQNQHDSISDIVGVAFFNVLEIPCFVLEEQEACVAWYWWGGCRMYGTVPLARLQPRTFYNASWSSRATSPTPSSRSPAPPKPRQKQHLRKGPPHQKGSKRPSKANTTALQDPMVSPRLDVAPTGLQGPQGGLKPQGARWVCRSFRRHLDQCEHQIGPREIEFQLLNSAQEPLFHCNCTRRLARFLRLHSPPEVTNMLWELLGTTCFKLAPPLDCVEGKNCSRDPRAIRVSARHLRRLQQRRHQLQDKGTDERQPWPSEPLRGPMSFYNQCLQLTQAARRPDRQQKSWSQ
MsrA inh: inhibitors of bovine MsrA. purified bovine MsrA, absorbance read-out. inhibition, % at 15.5 µM. 360,000 tested, 0.75% active. AID 651718; in the data active means inhibition above about 4.5%
rCAG RNA binder: molecules binding r(CAG) RNA repeats | 370,000 tested, 1.3% active | r(CAG) RNA repeat, TO-PRO-1 dye displacement fluorescence | inhibition, % at 3 µM;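 active means inhibition above the plate cutoff, the mean of all test compounds on that plate plus 3 SD, cut at about 35% in these data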;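 further: higher means more dye released from RNA so lower well fluorescence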
MsrA act: bovine methionine sulfoxide reductase A activation. activation, % at 10.6 µM. 360,000 tested, 0.3% active. purified bovine MsrA, absorbance read-out. AID 602163; in the data active means activation above about 7.5%
PG9 binder: PG9 antibody binding by small molecule. AID 624416. 360,000 tested, 0.43% active. inhibition, % at 6.7 µM. TR-FRET gp120-PG9 antibody binding; in the data active means inhibition above about 8.5%
sPLA2 confirm: human GIII-sPLA2 inhibition, confirmation; inhibition, % at 12.2 µM; 2,000 tested, 34% active; recombinant hGIII-sPLA2, BODIPY PC-A2 QFRET fluorescence; AID 743280; shares compounds with HGIII-sPLA2 inh;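 active means mean inhibition across triplicates above the hit cutoff set in the earlier primary screen, cut at about 19% in these data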
BODIPY interf: optically interferes with 535nm fluorescence in sPLA2 counter-screen. shares compounds with HGIII-sPLA2 inh. BODIPY FL product fluorescence interference, QFRET. inhibition, % at 12.2 µM. 2,000 tested, 8.5% active;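 active means average inhibition above the solvent-only control mean plus 3 SD, cut at about 6% in these data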
BODIPY interf DR: 535nm optical interference dose response, HGIII-sPLA2 counter-screen; 240 tested, under 10 active; shares compounds with HGIII-sPLA2 inh; BODIPY FL product fluorescence interference, cell-free; IC50, µM;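 active means IC50 at or below 10 µM; inactive means IC50 above 10 µM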
Each line names hits and unclear results; the compound was inactive in the other large screens (follow-up assays come after a bar, where shown). Shown are actives, neighbours in structure and some others; about 3.2% of the full set was active somewhere.

CC(C)Cn1c(/C=N/Nc2nc3ccccc3[nH]2)nc2ccccc21	HGIII-sPLA2 inh 29 | sPLA2 confirm 39 | BODIPY interf inactive
CC(C)Oc1ccc(CCC(=O)NNC(=S)Nc2ccccc2)cc1	none
O=C(Nc1nnc([C@@H]2C[C@H](O)[C@@H](CO)O2)s1)c1ccccc1Cl	HGIII-sPLA2 inh 20 | sPLA2 confirm inactive | BODIPY interf inactive
Cc1cc(C(=O)CN2CCC(C)CC2)c(C)n1-c1ccccc1F	HGIII-sPLA2 inh 19 | sPLA2 confirm inactive | BODIPY interf inactive
COc1ccc(NS(=O)(=O)c2ccc3ccccc3c2)c2ncccc12	HGIII-sPLA2 inh 28 | sPLA2 confirm inactive | BODIPY interf inactive
O=C(NC(=S)Nc1ccc(S(=O)(=O)Nc2nccs2)cc1)c1cccnc1	none
CCCC#Cc1ccc(CC[C@H]2O[C@H]3CC[C@H](CO)O[C@H]3C[C@H]2NC(=O)CN2CCOCC2)cc1	none (no result: MsrA inh, MsrA act, PG9 binder)
CC(=O)Nc1nonc1NC(C)=O	none
C#CCCCN([C@H](C(=O)OC)C(C)C)S(=O)(=O)c1ccc(F)cc1Br	none (no result: MsrA inh, MsrA act, PG9 binder)
CC1(C)CCCN(C(=O)c2ccc3c(c2NCCO)C(=O)c2ccccc2C3=O)C1	HGIII-sPLA2 inh 26.5 | sPLA2 confirm 35.5 | BODIPY interf inactive | BODIPY interf DR inactive
Cc1cccc(-c2cccc3c4c([nH]c23)[C@@H]2C[C@H](N(C)C(=S)Nc3ccc(C#N)cc3)[C@H]([C@H](C)O)CN2CC4)c1	none (no result: MsrA inh, MsrA act, PG9 binder)
COC(=O)N/N=C/c1c(C)nn(-c2cccc(Cl)c2)c1Cl	HGIII-sPLA2 inh 20 | sPLA2 confirm inactive | BODIPY interf inactive
Clc1cccc(Cl)c1CSc1nnc2ccccn12	HGIII-sPLA2 inh 19.2 | sPLA2 confirm inactive | BODIPY interf inactive
Nc1ccc2c(c1)C(=O)c1cc(N)c(Cl)cc1-2	HGIII-sPLA2 inh 29.1 | sPLA2 confirm 30.9 | BODIPY interf 8.2
CCOc1ccc(NCC2CCOC(C)(C)C2)cc1 (stereo not given)	HGIII-sPLA2 inh 20 | sPLA2 confirm inactive | BODIPY interf inactive
O=C(Nc1nc(-c2ccccc2)c(-c2ccccc2)s1)c1ccc(S(=O)(=O)N2CCCCC2)cc1	HGIII-sPLA2 inh 23.0 | sPLA2 confirm inactive | BODIPY interf inactive
COc1ccc(C2Nc3ccccc3C(=O)N2NC(C)=O)c(OC)c1 (stereo not given)	none
CC1=C(C(=O)Nc2ccccc2C)C(c2ccc(C)o2)NC(=S)N1 (stereo not given)	HGIII-sPLA2 inh 20 | sPLA2 confirm 22 | BODIPY interf inactive
CC(=O)c1ccc(NC(=O)CN2C(=O)/C(=C/C(C)=C/c3ccccc3)SC2=S)cc1	none
O=C(CCc1nc2sc3c(c2c(=O)[nH]1)CCCC3)NCCc1ccccc1	none
O=C(N/N=C/c1ccc([N+](=O)[O-])o1)c1ccc(NS(=O)(=O)c2cccs2)cc1	none
COc1ccccc1NS(=O)(=O)c1cccc(NC(=O)NCCCl)c1	none
CCCCCN1CCCCC(NC(=O)Cc2ccccc2)C1=O (stereo not given)	none (no result: MsrA inh, MsrA act, PG9 binder)
Cc1ccccc1C(=O)NC(=S)Nc1ccccc1N1CCCC1	HGIII-sPLA2 inh 20.1 | sPLA2 confirm 27.1 | BODIPY interf inactive
CCc1ccc2c(COC(=O)CNS(=O)(=O)c3ccc(NC(C)=O)cc3)cc(=O)oc2c1	none
O=C1NC(Cc2ccccc2)c2nc3cc(F)ccc3c(=O)n2-c2ncccc21 (stereo not given)	none
O=C(NNc1nc2cc3c(cc2s1)OCO3)c1ccc(F)cc1	HGIII-sPLA2 inh 23.2 | sPLA2 confirm 37.7 | BODIPY interf inactive | BODIPY interf DR inactive
CC(=O)Nc1ccc(NC(=O)C(C)OC(=O)c2ccc3c(c2)OCCO3)cc1 (stereo not given)	none
Cc1cccc(C(=O)NC(=S)N2CCN(C(=S)NC(=O)c3cccc(C)c3)CC2)c1	HGIII-sPLA2 inh 29 | sPLA2 confirm inactive | BODIPY interf inactive
O=C(NNC(=S)NC1CCCCC1)c1ccccc1O	HGIII-sPLA2 inh 44 | sPLA2 confirm 44 | BODIPY interf inactive | BODIPY interf DR inactive
COc1cc2c3c(c1)C(C)CC(C)(C)N3C(=O)C2=O (stereo not given)	HGIII-sPLA2 inh 24 | sPLA2 confirm inactive | BODIPY interf inactive
CN(C)c1ccc(NC(=O)Cn2cc3c(n2)CCCC3)cc1	HGIII-sPLA2 inh 21 | sPLA2 confirm inactive | BODIPY interf inactive
c1ccc(CCNc2ccc3c(c2)Cc2ccccc2-3)nc1	none
O=C(NNC(=S)NC(=O)C12CC3CC(CC(C3)C1)C2)c1ccncc1	HGIII-sPLA2 inh 23.9 | sPLA2 confirm 31.0 | BODIPY interf inactive | BODIPY interf DR inactive
CCC1(c2ccccc2)NC(=S)N(c2cccc(C)c2C)N1 (stereo not given)	HGIII-sPLA2 inh 20 | sPLA2 confirm 22 | BODIPY interf inactive
CC(=O)Nc1ccc(-c2ccnc3c2CC(C)(C(=O)NC(C)C)O3)cc1 (stereo not given)	HGIII-sPLA2 inh 21 | sPLA2 confirm inactive | BODIPY interf inactive
CCOc1ccccc1C(=O)NN1C(=O)C2CCCCC2C1=O (stereo not given)	HGIII-sPLA2 inh 22 | sPLA2 confirm inactive | BODIPY interf inactive
C/C(=C/c1nc(N)n(Cc2ccccc2)c1Cc1ccccc1)Cn1[nH]c(=O)n(-c2ccccc2)c1=O	none (no result: MsrA inh, MsrA act, PG9 binder)
CN1Cc2nnn(Cc3ccccc3)c2-c2ccccc2S1(=O)=O	none (no result: MsrA inh, MsrA act, PG9 binder)
CCc1ccc(CNCC(=O)N2CCC3(CC2)OCCO3)s1	none (no result: MsrA inh, MsrA act, PG9 binder)
Cc1cc(C)n(-c2ccc(C(=O)N3CCN(S(=O)(=O)c4ccc(Br)cc4Cl)CC3)cc2)n1	none
Cc1cccc(C(=O)N[C@H]2CC[C@@]34CCCN3C(=O)CCC[C@H]4[C@H]2C)c1	none (no result: MsrA inh, rCAG RNA binder, MsrA act, PG9 binder)
O=C(COC(=O)/C=C/c1ccc(Cl)cc1)NCCC1=CCCCC1	HGIII-sPLA2 inh 21 | sPLA2 confirm inactive | BODIPY interf inactive
CCCCn1c(SCC(=O)c2ccc(OC)c(OC)c2)nc2cc(S(N)(=O)=O)ccc21	none
CCOc1ccc(-n2c(=O)c3c(C)c(C(=O)N(C)C)sc3n(CC(=O)Nc3ccccc3F)c2=O)cc1	none
COC(=O)c1cc(-c2cccc3c2sc2ccccc23)c(=O)n2c1CCC2	none (no result: MsrA inh, MsrA act, PG9 binder)
CCOC(=O)CC[C@@]1(C(=O)OCC)C[C@@H](CC(=O)NCc2ccc(OC)c(OC)c2)C(=O)N2CCCC=C21	none (no result: MsrA inh, MsrA act, PG9 binder)
O=[N+]([O-])c1ccccc1Nc1ccccc1[N+](=O)[O-]	none
c1nc(NCC2CCOC2)c2cc(-c3ccc4c(c3)OCO4)ccc2n1 (stereo not given)	none (no result: MsrA inh, rCAG RNA binder, MsrA act, PG9 binder)
COc1ccc(CCC(=O)NNC(=S)Nc2cccc(C(C)=O)c2)cc1	HGIII-sPLA2 inh 20.2 | sPLA2 confirm 27.8 | BODIPY interf inactive | BODIPY interf DR inactive
COc1ccc(C(C)=NNC(=O)c2cccc(S(=O)(=O)N3CCCC3)c2)cc1	none
CC1(C)OC(=O)C(=NNc2ccccc2)C(=O)O1	none
COc1ccccc1OCCSc1nc2ccccc2c(=O)[nH]1	none
